# Source: PubChem BioAssay (NCATS)
# Unmarked numbers belong to inactive results. Calls come from the whole dose curve; as a rule, active = well fitted cell-killing curve with a large enough effect; inconclusive = small, poorly fitted or top-dose-only effect; inactive = flat fitted curve, though single readings scatter.
# Assay: MultiTox-Fluor Cytotoxicity Assay - LYMP1-003 - Live Cells (AID 962);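 note: cells exposed to compound for 16 hours at 37 °C; 0% = DMSO only and full loss = 92 µM tetraoctylammonium bromide; cytotoxic hits lower the live-cell protease signal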
# Conditions: LYMP1-003 lymphoblastoid cells, MultiTox-Fluor live-cell protease fluorescence; series mostly up to 92.2 µM; activity change, negative = fewer live cells: at the top concentration
# Outline: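 Acute cytotoxicity is scored as a drop in live-cell protease activity in human lymphoblastoid LYMP1-003 cells after 16 hr compound exposure at 37 C. AC50 values come from Hill-equation modelling of concentration-response data.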
row,SMILES,"activity change, negative = fewer live cells [%]"
1,Nc1ccccc1N,-13.3
2,CC(=O)O[C@@H]1CC(C)=C2[C@H]1[C@H](C)CC[C@H]2/C=C(\C)C(=O)O,-3.04
3,Cc1ccc(N)cc1O,0.242
